HepG2 viability – HepG2 cytotoxicity, counter-screen for TGF-b inhibitors. HepG2 CAGA-GFP viability, ATP luminescence, 18 h. Potency, µM (highest dose often 46.1 µM), inactives show at the top dose activity change, negative = cytotoxicity, most hits filed as cytotoxic. 410,000 compounds, 0.76% hits; also: potency is read from the fitted curve at half-maximal effect
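HepG2 CAGA-GFP cells (1000/well, DMEM with 1% FBS) received compound, then TGF-beta at 500 pg/mL final, and were incubated 18 hours at 37 degrees C. Viability was read by CellTiter-Glo luminescence. Media-only wells were set as complete cell-killing and DMSO as no toxicity.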
TDP1 cell CPT – growth inhibition of DT40 Tdp1-/-;hTDP1 cells with camptothecin (screen for TDP1 inhibitors) | chicken DT40 Tdp1-/-;hTDP1 cells + 20 nM CPT, ATP luminescence, 48 h | 420,000 compounds, 12% hits | Potency, µM (top dose mostly 46.2 µM), without a hit: at the highest dose activity change, negative = growth inhibition, usual class: inhibitors | AID 686979; also: potency is read from the fitted curve at half-maximal effect; % is scaled to controls: 0 for no effect and ±100 for the full control effect; nearly all actives have a fitted effect of over 55% in size
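Cell growth measured by CellTiter-Glo luminescence after a minimum 48 h, 37 C compound exposure with 20 nM CPT in Tdp1-knockout DT40 cells stably expressing hTDP1, seeded 400/well; qHTS titration format.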
IL1B secr inh – inflammasome signaling inhibition, IL-1 beta readout. THP-1 LPS/ATP IL-1B secretion, AlphaLISA, 16 h; stronger effect = lower value. activity change, % at 57.5 µM. 360,000 compounds, 4.7% hits. AID 743279; in the data active = activity change below about -50%; inconclusive = mostly about -30% to -49%; also: % is scaled to controls: 0 for no effect and ±100 for the full control effect
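Secreted IL-1B measured by AlphaLISA bead assay after 16 h compound exposure of THP-1 cells; compounds (final up to 57.5 uM) added 1 h before LPS (250 ng/mL) and ATP (1.25 mM) stimulation; lower signal means less secretion.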
TDP1 cell noCPT – qHTS for Inhibitors of human tyrosyl-DNA phosphodiesterase 1 (TDP1): qHTS in cells in absence of CPT; DT40 Tdp1-/- hTDP1 cells, no CPT, ATP luminescence, 48 h; AID 686978, 2013; Potency, µM (titrated, usually from 46.2 µM), for inactives: top-dose activity change, negative = growth inhibition, most hits filed as inhibitors; 420,000 compounds, 15% hits; also: potency is read from the fitted curve at half-maximal effect; % is scaled to controls: 0 for no effect and ±100 for the full control effect; nearly all actives have a fitted effect of over 55% in size
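A cellular qHTS used chicken DT40 cells lacking endogenous Tdp1 but carrying stably transfected human TDP1. Compounds were applied without camptothecin, and cell growth kinetics were judged by ATP-dependent luminescence after ≥48 hr.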
TGFb SMAD3 inh – inhibitors of TGF-b signaling | HepG2 CAGA-GFP TGF-b/SMAD3 reporter, GFP fluorescence, 18 h; TGF-beta stimulated, 500 pg/mL final | Potency, µM (titrated, usually from 46.1 µM), inactives show at the highest dose activity, negative = inhibition, hits mostly inhibitors | 410,000 compounds, 1.2% hits; also: potency is read from the fitted curve at half-maximal effect; % is scaled to controls: 0 for no effect and ±100 for the full control effect; nearly all actives have a fitted effect of over 65% in size
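Cell-based qHTS in HEPG2 carrying a CAGA-GFP Smad reporter; compounds added before 500 pg/mL final TGF-beta, 18 h incubation at 37 degrees C, GFP fluorescence quantified per cell by imaging cytometry.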
TDP1 block – inhibitors of human tyrosyl-DNA phosphodiesterase TDP1. Q9NUW8. recombinant TDP1, AlphaScreen DNA substrate cleavage. AID 485290. Potency, µM (titrated, usually from 130 µM), inactives show at the top dose activity change, negative = inhibition, actives largely listed as inhibitors. 350,000 compounds, 0.28% hits; also: potency is read from the fitted curve at half-maximal effect; % is scaled to controls: 0 for no effect and ±100 for the full control effect; nearly all actives have a fitted effect of over 40% in size
Target sequence (Q9NUW8 whole entry, looked up): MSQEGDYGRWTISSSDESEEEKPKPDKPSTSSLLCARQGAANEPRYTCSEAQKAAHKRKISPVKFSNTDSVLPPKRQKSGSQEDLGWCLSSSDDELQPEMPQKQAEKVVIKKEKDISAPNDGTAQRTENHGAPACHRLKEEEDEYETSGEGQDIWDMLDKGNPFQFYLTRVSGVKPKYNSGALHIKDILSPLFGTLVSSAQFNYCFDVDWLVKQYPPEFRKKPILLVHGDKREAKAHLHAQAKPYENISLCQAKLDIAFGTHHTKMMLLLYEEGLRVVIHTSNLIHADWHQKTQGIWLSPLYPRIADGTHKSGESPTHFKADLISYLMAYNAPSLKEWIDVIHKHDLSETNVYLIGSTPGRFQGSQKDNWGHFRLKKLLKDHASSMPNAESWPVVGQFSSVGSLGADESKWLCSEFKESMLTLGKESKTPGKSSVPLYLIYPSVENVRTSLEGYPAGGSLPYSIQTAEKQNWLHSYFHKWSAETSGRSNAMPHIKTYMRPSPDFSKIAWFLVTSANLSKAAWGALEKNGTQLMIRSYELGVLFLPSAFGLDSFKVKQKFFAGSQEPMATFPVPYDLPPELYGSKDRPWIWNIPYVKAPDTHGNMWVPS
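Signal: AlphaScreen proximity between streptavidin donor and anti-FITC acceptor beads on intact substrate. Reaction: Tdp1 1 nM, substrate 15 nM final, 5 min RT after 15 min compound preincubation.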
Numbers without * were called inactive; ? = inconclusive; nt = not tested or not shown; [ ] = another dose, or the depositor's remark. In the library only some 19% were active in any assay of this set; here they are far more common. Unless noted, calls follow the shape of the dose curve; as a rule, active = well fitted curve in the direction sought with a large enough effect; inconclusive = small, poorly fitted or top-dose-only effect, or another doubt; inactive = no such curve, though single readings can be large; an effect the other way counts as inactive or inconclusive.

SMILES	HepG2 viability	TDP1 cell CPT	IL1B secr inh	TDP1 cell noCPT	TGFb SMAD3 inh	TDP1 block
S=c1sc2c(Cl)ncnc2n1-c1ccccc1	-86%	16µM*	-96*	10µM*	?	6%
CCCCCCc1cc2cc(C(=O)Nc3ccc(OC)cc3)c(=O)oc2cc1O	-40%	7.3µM*	15	5.8µM*	-16%	0%
COc1ccc(N2CC(NC(=O)c3ccc4c(c3)OCO4)CC2=O)cc1 (centres undefined)	-12%	-24%	nt	-20%	2%	5%
O=C1[C@@H](Oc2ccccc2)[C@@H](c2ccccc2)N1c1cccnc1	-3%	?	7	13µM*	-26%	nt
COc1ccc(C(=O)C2CCCN(Cc3c(C)[nH]c4ccccc34)C2)c(OC)c1 (centres undefined)	nt	nt	nt	nt	nt	3%
CN(C)C(CNC(=O)CCc1nc2cc(Cl)ccc2n(Cc2ccccc2)c1=O)c1ccccc1 (centres undefined)	-13%	?	-67*	16µM*	?	-6%
CCSc1nnc2c(n1)OC(c1cc(OC)c(OC)c(OC)c1)Nc1ccccc1-2 (centres undefined)	1%	-1%	nt	-14%	3%	nt
O=C(c1cc(Cl)ccc1F)N1CCCC(Nc2ccc3c(c2)OCCO3)C1 (centres undefined)	-5%	?	-12	?	10%	10%
CCN(CC)C(=O)C1=C(C)N(Cc2ccc(C(C)(C)C)cc2)C(=O)C(CC(=O)NCc2cccs2)C1 (centres undefined)	-22%	23µM*	?	23µM*	-11%	nt
OC(c1ccc2c(c1)OCO2)c1ncc(-c2ccc(Cl)cc2)[nH]1 (centres undefined)	-6%	?	-6	?	-1%	nt
O=C1Nc2ccccc2-n2nnnc2C1N1CCN(c2ccc(C(F)(F)F)cn2)CC1 (centres undefined)	nt	16µM*	21	21µM*	nt	nt
CCOc1ccc(C2C(C(=O)Nc3ccccc3)=C(C)Nc3nc(SCc4cc(C)ccc4C)nn32)cc1 (centres undefined)	-13%	-5%	nt	-3%	1%	4%
Cc1ccccc1OCc1nc2ccc(S(=O)(=O)N3CCOCC3)cc2[nH]1	-7%	?	-2	-21%	?	0%
N#CC(=C=[N-])c1nc2ccccc2nc1-[n+]1cccc(NC(=O)c2cccs2)c1	17%	5.8µM*	19	6.5µM*	12%	0%
Cc1cnc(NC(=O)C2COc3ccccc3O2)s1 (centres undefined)	2%	21µM*	5	?	-10%	-6%
CCOC(=O)C(=Cc1ccc(Br)cc1)C(=O)OCC	14µM*	12µM*	-97*	2.9µM*	18µM*	3%
O=C(NCC1CCN(Cc2cccc(Cl)c2)CC1)c1cc2ccc3cccnc3c2[nH]1	-23%	-30%	nt	?	7%	1%
COc1ccc(C)cc1NC(=O)CSc1nc(=O)n(Cc2ccncc2)c2c1CCC2	-42%	?	nt	?	?	8%
CNc1nc(Cl)nc2c1ncn2CC(COC(=O)C(C)(C)C)COC(=O)C(C)(C)C	nt	nt	nt	nt	nt	10%
COc1ccccc1N1CCN(CCN(C(=O)C2CCCCC2)c2ccccn2)CC1	-7%	?	8	23µM*	-18%	12%[56.1 µM]
Cn1cc(/C=N/n2cnc3scc(-c4ccc(Cl)cc4)c3c2=O)c2ccccc21	3%	0.58µM*	142	0.82µM*	-26%	3%
OC1(c2cccnc2)CCN(Cc2ccc3c(c2)CN(Cc2cccc(C(F)(F)F)c2)CCO3)CC1	nt	-22%[9.04 µM]	nt	26µM*	nt	nt
CC(=O)c1cccc(NC(=O)CSc2nc3ccccc3nc2Cc2ccc(F)cc2)c1	-10%	?	nt	-30%	0%	0%
Cc1cncn1CCc1nc2c3ccccc3nc(SCC(=O)Nc3ccccc3F)n2n1	-30%	?	nt	?	14%	3%

Screening data deposited in PubChem by National Center for Advancing Translational Sciences (NCATS).
